“And” between values parts separate entries of the source, which are not always exact repeats. Equal values may be shown once.
Experiments:
Test in all cases: cell viability relative to vehicle control; higher = less cytotoxic
K562 = conditions: 10 µM; SRSF2 genotype: SRSF2 wt/wt
In short: (§1)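 After removal of identity-inconsistent compounds, the Selleck bioactive, kinase and epigenetic probe libraries were screened on CRISPR-edited mutant clones and isogenic wild-type clones of four leukaemia lines. Plates were 384-well, each well holding 2000 cells in 50 µL medium and receiving a single 10 µM acoustically dispensed dose. CellTiter-Glo luminescence was read 48 h later, after the supernatant was taken off. Genedata Screener was used to express viability as percent of the on-plate vehicle control.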

MARIMO = conditions: 10 µM
In short: as §1

MOLM14 = conditions: 10 µM
In short: as §1

OCI-AML2 = conditions: 10 µM
In short: as §1

COc1cccc(-c2ccc(NC(=O)C3=C(C(=O)O)CCC3)c(F)c2)c1 [Vidofludimus]
cell viability (K562): 93.2%
cell viability (MARIMO; SRSF2 genotype: SRSF2 P95H/wt): 115%
cell viability (MARIMO; SRSF2 genotype: SRSF2 wt/wt): 120%
cell viability (MOLM14; SRSF2 genotype: SRSF2 P95H/wt): 114%
cell viability (MOLM14; SRSF2 genotype: SRSF2 wt/wt): 108%
cell viability (OCI-AML2; SRSF2 genotype: P95H/wt): 112%
cell viability (OCI-AML2; SRSF2 genotype: wt/wt): 112%

NC(=O)c1cccc(-c2cc(Nc3ccc(OC(F)(F)F)cc3)ncn2)c1
cell viability (K562): 26.8%
cell viability (MARIMO; SRSF2 genotype: SRSF2 P95H/wt): 70.1%
cell viability (MARIMO; SRSF2 genotype: SRSF2 wt/wt): 58.7%
cell viability (MOLM14; SRSF2 genotype: SRSF2 P95H/wt): 102%
cell viability (MOLM14; SRSF2 genotype: SRSF2 wt/wt): 102%
cell viability (OCI-AML2; SRSF2 genotype: P95H/wt): 43.7%
cell viability (OCI-AML2; SRSF2 genotype: wt/wt): 55.3%

COc1cc2nccc(Oc3ccc(NC(=O)Nc4ccc(F)cc4F)c(F)c3)c2cc1OC
cell viability (K562): 93.5%
cell viability (MARIMO; SRSF2 genotype: SRSF2 P95H/wt): 109%
cell viability (MARIMO; SRSF2 genotype: SRSF2 wt/wt): 112%
cell viability (MOLM14; SRSF2 genotype: SRSF2 P95H/wt): 25.1%
cell viability (MOLM14; SRSF2 genotype: SRSF2 wt/wt): 19.4%
cell viability (OCI-AML2; SRSF2 genotype: P95H/wt): 40.2%
cell viability (OCI-AML2; SRSF2 genotype: wt/wt): 51.5%

Cc1cc(C)c(Nc2ccnc(Nc3ccc(C#N)cc3)n2)c(C)c1 [Dapivirine (TMC120)]
cell viability (K562): 45.5%
cell viability (MARIMO; SRSF2 genotype: SRSF2 P95H/wt): 86%
cell viability (MARIMO; SRSF2 genotype: SRSF2 wt/wt): 70.6%
cell viability (MOLM14; SRSF2 genotype: SRSF2 P95H/wt): 75%
cell viability (MOLM14; SRSF2 genotype: SRSF2 wt/wt): 81.1%
cell viability (OCI-AML2; SRSF2 genotype: P95H/wt): 69%
cell viability (OCI-AML2; SRSF2 genotype: wt/wt): 31.3%

C[C@H]1O[C@@H](O[C@H]2CC[C@@]3(C)[C@@H](CC[C@]4(C)[C@@H]3C=C[C@]35OC[C@@]6(CCC(C)(C)C[C@H]63)[C@@H](O)C[C@]54C)[C@]2(C)CO)[C@H](O)[C@@H](O[C@@H]2O[C@H](CO)[C@@H](O)[C@H](O)[C@H]2O)[C@H]1O [Saikosaponin A]
cell viability (K562): 23.1%
cell viability (MARIMO; SRSF2 genotype: SRSF2 P95H/wt): 40.9%
cell viability (MARIMO; SRSF2 genotype: SRSF2 wt/wt): 46.1%
cell viability (MOLM14; SRSF2 genotype: SRSF2 P95H/wt): 23.8%
cell viability (MOLM14; SRSF2 genotype: SRSF2 wt/wt): 28.7%
cell viability (OCI-AML2; SRSF2 genotype: P95H/wt): 42.2%
cell viability (OCI-AML2; SRSF2 genotype: wt/wt): 45%

NC(=O)Nc1sc(-c2ccc(F)cc2)cc1C(N)=O
cell viability (K562): 79.8%
cell viability (MARIMO; SRSF2 genotype: SRSF2 P95H/wt): 56.3%
cell viability (MARIMO; SRSF2 genotype: SRSF2 wt/wt): 50%
cell viability (MOLM14; SRSF2 genotype: SRSF2 P95H/wt): 20.5%
cell viability (MOLM14; SRSF2 genotype: SRSF2 wt/wt): 11%
cell viability (OCI-AML2; SRSF2 genotype: P95H/wt): 20.2%
cell viability (OCI-AML2; SRSF2 genotype: wt/wt): 26.5%

Cn1cc(-c2ccc(F)c(C(F)(F)F)c2)nc1C1CCN(c2ncnc3[nH]ncc23)CC1
cell viability (K562): 86% and 80.8%
cell viability (MARIMO; SRSF2 genotype: SRSF2 P95H/wt): 88.3% and 83.6%
cell viability (MARIMO; SRSF2 genotype: SRSF2 wt/wt): 96.6% and 99.4%
cell viability (MOLM14; SRSF2 genotype: SRSF2 P95H/wt): 92.3% and 80.4%
cell viability (MOLM14; SRSF2 genotype: SRSF2 wt/wt): 95.3% and 97.3%
cell viability (OCI-AML2; SRSF2 genotype: P95H/wt): 85.9% and 77.1%
cell viability (OCI-AML2; SRSF2 genotype: wt/wt): 92.6% and 79.5%

CCOc1ccn(-c2ccc(F)cc2)c(=O)c1C(=O)Nc1ccc(Oc2ccnc(N)c2Cl)c(F)c1
cell viability (K562): 42%
cell viability (MARIMO; SRSF2 genotype: SRSF2 P95H/wt): 69.1%
cell viability (MARIMO; SRSF2 genotype: SRSF2 wt/wt): 82.8%
cell viability (MOLM14; SRSF2 genotype: SRSF2 P95H/wt): 11.3%
cell viability (MOLM14; SRSF2 genotype: SRSF2 wt/wt): 6.04%
cell viability (OCI-AML2; SRSF2 genotype: P95H/wt): 20.9%
cell viability (OCI-AML2; SRSF2 genotype: wt/wt): 28.1%

O=C(CCCCCCNC(=O)c1cnc(N(c2ccccc2)c2ccccc2)nc1)NO
cell viability (K562): 52.1%
cell viability (MARIMO; SRSF2 genotype: SRSF2 P95H/wt): 17.6%
cell viability (MARIMO; SRSF2 genotype: SRSF2 wt/wt): 35.3%
cell viability (MOLM14; SRSF2 genotype: SRSF2 P95H/wt): 2.73%
cell viability (MOLM14; SRSF2 genotype: SRSF2 wt/wt): 2.08%
cell viability (OCI-AML2; SRSF2 genotype: P95H/wt): 0.54%
cell viability (OCI-AML2; SRSF2 genotype: wt/wt): 1.52%

COc1ccc(F)c(F)c1C(=O)c1cnc(NC2CCN(S(C)(=O)=O)CC2)nc1N
cell viability (K562): 54.3%
cell viability (MARIMO; SRSF2 genotype: SRSF2 P95H/wt): 11.3%
cell viability (MARIMO; SRSF2 genotype: SRSF2 wt/wt): 12.1%
cell viability (MOLM14; SRSF2 genotype: SRSF2 P95H/wt): 1.28%
cell viability (MOLM14; SRSF2 genotype: SRSF2 wt/wt): 0.27%
cell viability (OCI-AML2; SRSF2 genotype: P95H/wt): 3.74%
cell viability (OCI-AML2; SRSF2 genotype: wt/wt): 15.6%

O=c1cc(-c2ccc(O)c(O)c2O)oc2ccccc12
cell viability (K562): 69.2%
cell viability (MARIMO; SRSF2 genotype: SRSF2 P95H/wt): 98.5%
cell viability (MARIMO; SRSF2 genotype: SRSF2 wt/wt): 87.9%
cell viability (MOLM14; SRSF2 genotype: SRSF2 P95H/wt): 81.8%
cell viability (MOLM14; SRSF2 genotype: SRSF2 wt/wt): 68.4%
cell viability (OCI-AML2; SRSF2 genotype: P95H/wt): 108%
cell viability (OCI-AML2; SRSF2 genotype: wt/wt): 105%

O=C(NC1CC1)c1cc(-c2cccs2)on1 [Isoxazole 9 (ISX-9)]
cell viability (K562): 53.5%
cell viability (MARIMO; SRSF2 genotype: SRSF2 P95H/wt): 58.5%
cell viability (MARIMO; SRSF2 genotype: SRSF2 wt/wt): 63%
cell viability (MOLM14; SRSF2 genotype: SRSF2 P95H/wt): 46.8%
cell viability (MOLM14; SRSF2 genotype: SRSF2 wt/wt): 35.5%
cell viability (OCI-AML2; SRSF2 genotype: P95H/wt): 74.8%
cell viability (OCI-AML2; SRSF2 genotype: wt/wt): 74.7%

O=C(CCCCCCNC(=O)c1cnc(N(c2ccccc2)c2ccccc2Cl)nc1)NO [Citarinostat (ACY-241)]
cell viability (K562): 47.4%
cell viability (MARIMO; SRSF2 genotype: SRSF2 P95H/wt): 8.12%
cell viability (MARIMO; SRSF2 genotype: SRSF2 wt/wt): 20.9%
cell viability (MOLM14; SRSF2 genotype: SRSF2 P95H/wt): 2.1%
cell viability (MOLM14; SRSF2 genotype: SRSF2 wt/wt): 1.84%
cell viability (OCI-AML2; SRSF2 genotype: P95H/wt): 0.7%
cell viability (OCI-AML2; SRSF2 genotype: wt/wt): 1.25%

CC1(C)CC[C@]2(C(=O)O)CC[C@]3(C)C(=CC[C@@H]4[C@@]5(C)CC[C@H](O[C@@H]6O[C@H](C(=O)O)[C@@H](O)[C@H](O[C@@H]7OC[C@@H](O)[C@H](O)[C@H]7O)[C@H]6O)C(C)(C)[C@@H]5CC[C@]43C)[C@@H]2C1 [Momordin Ic]
cell viability (K562): 88.8%
cell viability (MARIMO; SRSF2 genotype: SRSF2 P95H/wt): 103%
cell viability (MARIMO; SRSF2 genotype: SRSF2 wt/wt): 108%
cell viability (MOLM14; SRSF2 genotype: SRSF2 P95H/wt): 110%
cell viability (MOLM14; SRSF2 genotype: SRSF2 wt/wt): 103%
cell viability (OCI-AML2; SRSF2 genotype: P95H/wt): 97.2%
cell viability (OCI-AML2; SRSF2 genotype: wt/wt): 96.6%

CC=C(C)C(=O)OC1C(OC(C)=O)C2(CO)C(O)CC3(C)C(=CCC4C5(C)CCC(OC6OC(C(=O)O)C(OC7OC(CO)C(O)C(O)C7O)C(O)C6OC6OC(CO)C(O)C(O)C6O)C(C)(CO)C5CCC43C)C2CC1(C)C (stereo not given) [Escin]
cell viability (K562): 48.9%
cell viability (MARIMO; SRSF2 genotype: SRSF2 P95H/wt): 90.1%
cell viability (MARIMO; SRSF2 genotype: SRSF2 wt/wt): 90.1%
cell viability (MOLM14; SRSF2 genotype: SRSF2 P95H/wt): 53.3%
cell viability (MOLM14; SRSF2 genotype: SRSF2 wt/wt): 67.9%
cell viability (OCI-AML2; SRSF2 genotype: P95H/wt): 23.9%
cell viability (OCI-AML2; SRSF2 genotype: wt/wt): 31.4%
